# Laboratory results published in the supplement of paper PMC9023506.
# Where a name gives a salt, the structure may show the parent alone.
# Tested on: Danio rerio larvae (5 dpf)
# Experiment: optomotor response to red moving lines, difference vs DMSO (percentage points (treated minus DMSO)); higher = more of the behaviour than the DMSO vehicle control
# Conditions: 10 µM; exposure time: 3 h pre-incubation + 3 h imaging
# Experimental: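 5-dpf wild-type zebrafish larvae were imaged in 96-well plates. They were treated with 190 Tocris FDA-approved drugs at 10 µM (1 µl/ml DMSO) for 3 h before and 3 h during imaging at 28.5 °C, 48 larvae per drug. Automated image analysis gave % time moving and optomotor responses. Values are drug group mean minus DMSO vehicle mean (n=844), in percentage points, for 10 behaviours.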
row,Compound,optomotor response to red moving lines
1,Cc1c(-c2ccc(O)cc2)n(Cc2ccc(OCCN3CCCCCC3)cc2)c2ccc(O)cc12 [Bazedoxifene acetate],9.09
2,Nc1ncn([C@@H]2O[C@H](CO)[C@@H](O)[C@H]2O)c(=O)n1 [5-Azacytidine],5.02
3,CCCC1O[C@@H]2C[C@H]3[C@@H]4CCC5=CC(=O)C=C[C@]5(C)[C@H]4[C@@H](O)C[C@]3(C)[C@]2(C(=O)CO)O1 (stereo not given in full) [Budesonide],12
4,CC(C)CN(C[C@@H](O)[C@H](Cc1ccccc1)NC(=O)O[C@H]1CO[C@H]2OCC[C@H]21)S(=O)(=O)c1ccc(N)cc1 [Darunavir],4.11
5,N#C[C@@H]1C[C@@H]2C[C@@H]2N1C(=O)[C@@H](N)C12CC3CC(CC(O)(C3)C1)C2 [Saxagliptin hydrochloride],-1.45
6,OCCN1C[C@H](O)[C@@H](O)[C@H](O)[C@H]1CO [Miglitol],9.81
7,Cc1nc(Nc2ncc(C(=O)Nc3c(C)cccc3Cl)s2)cc(N2CCN(CCO)CC2)n1 [Dasatinib],-9.17
8,COc1ccccc1OCC(O)CN1CCN(CC(=O)Nc2c(C)cccc2C)CC1 (stereo not given) [Ranolazine dihydrochloride],9.27
9,NC(=O)c1ncn([C@@H]2O[C@H](CO)[C@@H](O)[C@H]2O)n1 [Ribavirin],7.68
10,CC[C@H](C)C(=O)O[C@H]1C[C@@H](C)C=C2C=C[C@H](C)[C@H](CC[C@@H]3C[C@@H](O)CC(=O)O3)[C@H]21 [Lovastatin],-6.33
11,C[C@@H]1C[C@H]2[C@@H]3CCC4=CC(=O)C=C[C@]4(C)[C@@]3(F)[C@@H](O)C[C@]2(C)[C@@]1(O)C(=O)CO [Dexamethasone],-2.54
12,COc1ccc(-c2ccc3cc(C(=O)O)ccc3c2)cc1C12CC3CC(CC(C3)C1)C2 [Adapalene],-12.7
13,CC(C)C(=O)Nc1ccc([N+](=O)[O-])c(C(F)(F)F)c1 [Flutamide],-10.8
14,Cc1nc(-c2ccc(OCC(C)C)c(C#N)c2)sc1C(=O)O [Febuxostat],-1.5
15,NS(=O)(=O)c1cc(C(=O)O)c(NCc2ccco2)cc1Cl [Furosemide],4.84
16,CC(=O)O[C@]1(C(C)=O)CC[C@H]2[C@@H]3C=C(C)C4=CC(=O)CC[C@]4(C)[C@H]3CC[C@@]21C [Megestrol Acetate],3.71
17,CCOC(=O)C1=C(C)NC(C)=C(C(=O)OC)C1c1cccc(Cl)c1Cl (stereo not given) [Felodipine],4.89
18,CC(C)(C)NC(=O)[C@@H]1C[C@@H]2CCCC[C@@H]2CN1C[C@@H](O)[C@H](Cc1ccccc1)NC(=O)[C@H](CC(N)=O)NC(=O)c1ccc2ccccc2n1 [Saquinavir mesylate],-16.6
19,CCCN(CCC)S(=O)(=O)c1ccc(C(=O)O)cc1 [Probenecid],-2.21
20,CC(C)C(=O)OCC(=O)[C@@]12O[C@H](C3CCCCC3)O[C@@H]1C[C@H]1[C@@H]3CCC4=CC(=O)C=C[C@]4(C)[C@H]3[C@@H](O)C[C@@]12C [Ciclesonide],-8.97

row,Compound,optomotor response to red moving lines
1,O=C1CCc2ccc(OCCCCN3CCN(c4cccc(Cl)c4Cl)CC3)cc2N1 [Aripiprazole],6.21
2,O=C(O)c1cc(/N=N/c2ccc(S(=O)(=O)Nc3ccccn3)cc2)ccc1O [Sulfasalazine],2.01
3,COc1ccc(C[C@@H](C)NC[C@H](O)c2ccc(O)c(NC=O)c2)cc1 [Arformoterol tartrate],-7.51
4,COc1cc2nc(N3CCN(C(=O)c4ccco4)CC3)nc(N)c2cc1OC [Prazosin hydrochloride],-6.9
5,CCN(Cc1ccncc1)C(=O)C(CO)c1ccccc1 (stereo not given) [Tropicamide],1.4
6,CN(CCOc1ccc(NS(C)(=O)=O)cc1)CCc1ccc(NS(C)(=O)=O)cc1 [Dofetilide],-14.2
7,Cc1cn([C@H]2C=C[C@@H](CO)O2)c(=O)[nH]c1=O [Stavudine],9.7
8,C#CCN[C@@H]1CCc2ccccc21 [Rasagiline mesylate],16.9
9,Nc1ncn([C@H]2C[C@H](O)[C@@H](CO)O2)c(=O)n1 [Decitabine],-3.68
10,O=C(c1ccc(OCCN2CCCCC2)cc1)c1c(-c2ccc(O)cc2)sc2cc(O)ccc12 [Raloxifene hydrochloride],3.63
11,Nc1nc(F)nc2c1ncn2[C@@H]1O[C@H](CO)[C@@H](O)[C@@H]1O [Fludarabine],-10.8
12,CN1CC2c3ccccc3Oc3ccc(Cl)cc3C2C1 (stereo not given) [Asenapine maleate],-5.48
13,Cn1nnc2c(C(N)=O)ncn2c1=O [Temozolomide],2.24
14,C=CC(=O)N1CCC[C@@H](n2nc(-c3ccc(Oc4ccccc4)cc3)c3c(N)ncnc32)C1 [Ibrutinib],-1.62
15,Nc1nc(Cl)nc2c1ncn2[C@@H]1O[C@H](CO)[C@@H](O)[C@@H]1F [Clofarabine],1.11
16,CC(C)c1nc(N(C)S(C)(=O)=O)nc(-c2ccc(F)cc2)c1/C=C/[C@@H](O)C[C@@H](O)CC(=O)O [Rosuvastatin calcium],7.07
17,O=c1[nH]c(=O)n([C@H]2C[C@H](O)[C@@H](CO)O2)cc1C(F)(F)F [Trifluorothymidine],9.66
18,COc1cc2nccc(Oc3ccc(NC(=O)C4(C(=O)Nc5ccc(F)cc5)CC4)cc3)c2cc1OC,-13.9
19,Cc1ccc(O)c([C@H](CCN(C(C)C)C(C)C)c2ccccc2)c1 [Tolterodine L-tartrate],-0.0985
20,CC[C@H]1OC(=O)[C@H](C)[C@@H](O[C@H]2C[C@@](C)(OC)[C@@H](O)[C@H](C)O2)[C@H](C)[C@@H](O[C@@H]2O[C@H](C)C[C@H](N(C)C)[C@H]2O)[C@](C)(O)C[C@@H](C)CN(C)[C@H](C)[C@@H](O)[C@]1(C)O [Azithromycin],-11.1
